Assay outcomes as filed in PubChem BioAssay.
HPGD inh: qHTS Assay for Inhibitors of HPGD (15-Hydroxyprostaglandin Dehydrogenase) | AID 894, 2007 | 150,000 tested, 4.3% active | Potency, µM, for inactives: at the top dose activity change, negative = inhibition, usual class: inhibitors | purified HPGD, NADH fluorescence kinetic, PGE2 substrate; active = well fitted inhibition curve with a large enough effect, not every such curve was filed as active; inconclusive = small, poorly fitted or top-dose-only effect, or another doubt; inactive = no such curve, though single readings can be large or run the other way; note: potency is the fitted concentration of half-maximal effect
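NADH formation kinetics: reaction with 30 uM PGE2 and 1 mM NAD+ (final), 20 nM enzyme, Tris-HCl pH 8 with Tween 20, after 15 min compound preincubation at room temperature. Fluorescence change, last versus first of five reads.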
ALOX12 inhib: qHTS Assay for Inhibitors of 12-hLO (12-human lipoxygenase). 150,000 tested, 0.12% active. purified 12-hLO, xylenol orange hydroperoxide absorbance. Potency, µM (doses to about 57.1 µM), for inactives: top-dose activity change, negative = inhibition, actives largely listed as inhibitors. AID 1452, 2008; note: potency is the fitted concentration of half-maximal effect; nearly all actives have a fitted effect of over 55% in size
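Xylenol orange chromogenic assay: hydroperoxide from 12hLO oxidises Fe(II), giving red-shifted Fe(III)-XO absorbance. Conditions: 150 nM enzyme, 40 uM arachidonic acid, 25 mM Hepes pH 7.0, 0.01% Triton X-100, 30 min, room temperature.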
ALDH1A1 block: qHTS Assay for Inhibitors of Aldehyde Dehydrogenase 1 (ALDH1A1); Aldehyde dehydrogenase 1A1 (Homo sapiens), P00352; Purified ALDH1A1, NADH fluorescence, propionaldehyde substrate; Potency, µM (highest dose often 75.3 µM), without a hit: top-dose activity, negative = inhibition, actives largely listed as inhibitors; 220,000 tested, 7.3% active; active = well fitted inhibition curve with a large enough effect, not every such curve was filed as active; inconclusive = small, poorly fitted or top-dose-only effect, or another doubt; inactive = no such curve, though single readings can be large or run the other way;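 note: potency is the fitted concentration of half-maximal effect; plate controls were no enzyme wells and a reference inhibitor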
Target sequence (P00352 whole entry, looked up): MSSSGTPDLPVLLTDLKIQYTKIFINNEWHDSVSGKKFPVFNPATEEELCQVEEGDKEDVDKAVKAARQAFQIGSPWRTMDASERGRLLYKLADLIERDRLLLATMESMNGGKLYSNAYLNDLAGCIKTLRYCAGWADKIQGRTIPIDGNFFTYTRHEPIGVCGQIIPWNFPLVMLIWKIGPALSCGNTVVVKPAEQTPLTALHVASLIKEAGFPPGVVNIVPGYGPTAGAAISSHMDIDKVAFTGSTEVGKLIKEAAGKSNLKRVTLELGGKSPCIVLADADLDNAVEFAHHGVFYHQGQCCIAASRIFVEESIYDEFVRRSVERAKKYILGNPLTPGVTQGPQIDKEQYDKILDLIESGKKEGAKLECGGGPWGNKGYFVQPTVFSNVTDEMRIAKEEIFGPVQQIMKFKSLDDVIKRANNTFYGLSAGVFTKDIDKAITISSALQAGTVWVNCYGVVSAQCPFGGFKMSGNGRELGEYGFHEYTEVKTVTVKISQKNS
IMPase Li cell: qHTS Assay for Identifying the Cell-Membrane Permeable IMPase Inhibitors: Potentiation with Lithium. Potency, µM (doses to about 59.4 µM), for inactives: at the highest dose activity, negative = IMPase inhibition, usual class: inhibitors. AID 1457, 2008. 210,000 tested, 0.35% active. CHO-M1 cells, IP1 TR-FRET (IP-One), carbachol + lithium;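 note: IP1 builds up when IMPase is blocked and the TR-FRET signal falls; potency is the fitted concentration of half-maximal effect; plate controls were basal vehicle for no effect and high inhibitor control for full effect; nearly all actives have a fitted effect of over 50% in size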
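CHO cells stably expressing M1 receptor (2000/well, cultured 16–30 h) treated 30 min at 37C with compound plus low lithium. Cytosolic IP1 by TR-FRET (665/620 ratio and 620 channel) after 10 min lysis; AC50 by Hill fit.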
PNC inhibitor: High Content Assay for Compounds that inhibit the Assembly of the Perinucleolar Compartment; PC3M PTB-GFP, PNC prevalence imaging, 16 h; hits give low values; AID 2417, 2010; activity change (PNC), negative = inhibition, % at 10 µM; 140,000 tested, 3.1% active;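 active = readout at or below -70, meaning at least 70% loss of cells showing the perinucleolar compartment, a nuclear body marking cancer cells; inconclusive = readout between -30 and a set limit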;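 note: plate controls were DMSO wells for no effect and camptothecin positive control wells for full effect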
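Compounds are pinned in duplicate onto adhered PC3M cells stably expressing GFP-tagged PTB and incubated 16 h at 37 C. Cells are then fixed, nuclei stained with Hoechst, and PNC-positive cells counted.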
IMPase inh: qHTS Assay for Identifying the Cell-Membrane Permeable IMPase Inhibitors. inhibition (IP1 accumulation), % at 46.1 µM. 120,000 tested, under 10 active. CHO-M1 cells, IP1 accumulation, HTRF TR-FRET ratio. Inositol monophosphatase 1 (Rattus norvegicus), P97697; active = well fitted curve in the direction sought with a large enough effect in the signal ratio, not every such curve was filed as active; inconclusive = small, poorly fitted or top-dose-only effect, or a change in a side signal; inactive = no such curve, though single readings can be large or run the other way; the % refers to the signal ratio;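 note: cells stimulated with carbachol in lithium chloride buffer; plate controls were DMSO basal wells for no effect and reference inhibitor wells for full effect; higher means more IMPase inhibition seen as more IP1 and lower FRET ratio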
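Elevated IP1 in lysates lowers TR-FRET signal (665/620 ratio and 620 channel reported). Cells were CHO-M1, given carbachol (50 uM as added) plus 50mM LiCl, pH 7.4, 30 min, 37C; compounds titrated up to 46 uM; AC50 by Hill equation.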
The depositor's hits bear a star; ? = inconclusive; . = not tested or not shown; [ ] = remark or other dose. A selection: hits, their analogues and other compounds. The true share with any hit is near 11%. Unless noted, calls come from the whole dose curve; as a rule, active = well fitted curve in the direction sought with a large enough effect; inconclusive = small, poorly fitted or top-dose-only effect, or another doubt; inactive = no such curve, though single readings can be large; an effect the other way counts as inactive or inconclusive. Unless noted, % is set by controls: 0 for no effect and ±100 for the full control effect.

SMILES | HPGD inh | ALOX12 inhib | ALDH1A1 block | IMPase Li cell | PNC inhibitor | IMPase inh
O=C(CN1CCN(S(=O)(=O)c2ccc(F)cc2)CC1)Nc1cccc(C(F)(F)F)c1 | -9% | -7% | -14% | -6%[38.3 µM] | ? | 1
CCNC(=S)N1CCN(CCN=CC2=C(O)CC(c3ccco3)CC2=O)CC1 (centres undefined) | -7% | 4% | -12% | 0%[38.3 µM] | -3 | 5
CCOC(=O)c1c(NC(=O)C2CCCO2)sc(C(=O)OC(C)(C)C)c1C (centres undefined) | ? | 3% | 14µM* | 9%[38.3 µM] | 16 | ?
O=C(O)c1nnsc1-c1ccc(-c2snnc2C(=O)O)cc1 | -22% | 3%[11.4 µM] | 4µM* | -1% | . | .
Cc1nnsc1C(=O)NNC(=O)c1ccc(C(F)(F)F)cc1 | . | . | 6% | . | . | .
CCc1cc(C(=O)c2ccc(OC)cc2)c(NC(=O)CCC(=O)O)s1 | . | . | 6% | . | . | .
Cc1ccc(C2CC2C(=O)NNC(=S)Nc2cccc(Cl)c2)cc1 (centres undefined) | -26% | -23% | 7.1µM* | 7% | ? | 14
O=C(Nc1ccc(Br)cc1)N1CCCCC1 | . | . | ? | 4% | . | .
CC(=O)c1ccc(NC(=O)CSc2nnc(Cc3cccn3C)n2-c2ccc(F)cc2)cc1 | 1% | -3% | 13µM* | 4%[38.3 µM] | ? | 9
CCN(CC)C(=S)SCC(=O)c1ccc(Br)cc1 | ? | 0% | 8.9µM* | 12% | 24 | .
Cc1ccc(-n2ncc3c(=O)[nH]c(SCC(=O)N4CCN(c5ccccc5)CC4)nc32)cc1 | -6% | -2% | 6% | -6% | 1 | ?
CCOC(=O)C1CCCN(C(=O)c2cnn3c(C(F)(F)F)cc(-c4ccccc4)nc23)C1 (centres undefined) | 25µM* | -6% | ? | 35%[38.3 µM] | 5 | ?
CCCCCCCCCCCCCCCCCCCCCCO | -4% | 1%[0.00818 µM] | 1% | 6% | . | .
CCN(CC)c1nc2ccccc2c(N)c1-c1ccccc1 | ? | -9% | 14µM* | 13%[38.3 µM] | -9 | 15
CC(C)Sc1nc2c(c(=O)[nH]c(=O)n2C)n1Cc1ccc(Cl)cc1 | ? | -1% | 35µM* | 16%[38.3 µM] | -8 | 2
CCN(CC)CCCC(C)n1c(-c2ccccc2)nc2c(NCCO)nc(C)nc21 (centres undefined) | ? | -1% | ? | 0% | . | .
O=C(NCCc1ccccc1)c1ccc(Cl)nc1 | -14% | 1% | 11% | 9% | -100* | 1
O=C(O)C[C@H](Cc1ccccc1Cl)C(=O)O | -3% | -1%[11.4 µM] | 5%[13.5 µM] | 1% | . | .
CCOC(=O)c1c(C)oc2ccc(N(C(C)=O)S(=O)(=O)c3c(C)cc(C)cc3C)cc12 | . | . | . | . | . | 3
COC[C@H]1O[C@@H](c2c(OC)cc(OC)cc2OC)[C@H](OC)[C@@H](OC)[C@@H]1OC | -10% | . | 6% | 55% | . | .
COc1ccc(Oc2ncc3nc(-c4ccc(OC)cc4)c(=O)n(CCC#N)c3n2)cc1 | -11% | 1% | ? | -29% | . | .
O=C(/C=C/c1cccc(Cl)c1)NCc1cccs1 | 32µM* | -1% | -3% | -6%[38.3 µM] | 13 | 0
COc1ccc(NC(=O)CCCN2C(=O)C3C4C=CC(C4)C3C2=O)c(OC)c1 (centres undefined) | -5% | 0% | 13µM* | 9% | ? | 0
Nn1c(Cc2cccc3ccccc23)nnc1SCc1ccc(Cl)c(Cl)c1 | 2.8µM* | -4% | ? | 7% | ? | .
OCCCN=C1CCCCC1 | -5% | -4%[11.4 µM] | -8%[13.5 µM] | -4% | . | .
N#CCSc1nc2c(cc1C#N)CCCC2 | -14% | -6% | -2% | 2%[38.3 µM] | -18 | -6
CSc1ncccc1C(=O)OCc1ccc(COC(=O)c2cccnc2SC)cc1 | -9% | 6% | -6% | -8%[38.3 µM] | -108* | -11
C=CC[C@](C)(Nc1ccc(OC)cc1)C(=O)OCC | -3% | . | 4% | 8% | . | .
